The record followed here is PubChem BioAssay (NCI).

Each structure is given as a SMILES string. This is part of a sample that, as a whole, favours compounds with a hit. Of some 83,000 tested, about 20% had one in any assay.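 Cell lines were cultured in 96-well plates, exposed to a single compound concentration, and assessed for percent growth 48 hours later.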 A number with no mark means an inactive call. The source made the active and inactive calls. How the source made its calls: active means growth percent below 10; inactive means the rest.

Assay in all cases: NCI-60 one-dose screen, 48 h (100 = growth as untreated, 0 = no growth, -100 = all killed)
Holding throughout (conditions): 10 µM unless noted

The test system of assay [1] is NCI-H23 lung.
Assay [2] deals with NCI-H226 lung.
In assay [3] the test system is HOP-62 NSCLC.
Assay [4] has as its system NCI-H460 lung.
The test system of assay [5] is HOP-92 NSCLC.
In assay [6] the test system is NCI-H522 lung.
The subject of assay [7] is A549/ATCC NSCLC.
Assay [8] relates to 786-0 renal.
The test system of assay [9] is DU-145 prostate.
The test system of assay [10] is K-562 leukemia.
Assay [11] concerns MALME-3M melanoma.
For assay [12], the system named is MDA-MB-231 breast.
Assay [13] has as its system RXF 393 renal.
Assay [14] concerns SF-268 CNS.
Assay [15] relates to SF-295 CNS.
For assay [16], the system named is SF-539 CNS.
The subject of assay [17] is UACC-257 melanoma.
The subject of assay [18] is M14 melanoma.
Assay [19] relates to COLO 205 colon.

Consider `COc1ccc(/C=C2\N=C(c3cccnc3)N(c3ccccc3)NC2=O)cc1`, for which the growth was 95.8% in assay [1]; 86.8% in assay [2]; 109% in assay [3]; 96.4% in assay [4]; 22.9% in [5]; 98.2% in assay [6]. Besides, the growth in assay [7] is 95.7%; in assay [8], 100%; in assay [9] it was 104%; in assay [10], 107%; in [11], 97.4%; in assay [12], 92.1%. In addition, the growth in assay [13] is 89.9%; in assay [14], 91.9%; in assay [15], 95.2%; in assay [16] it was 103%; in assay [17], 102%; in assay [18], 92.8%.
For `Nc1nc2ccc([C@@H]3Nc4ccc5[nH]ncc5c4[C@H]4[C@H]5CCC(C5)[C@H]43)cc2s1`, the growth is 23.2% in [1]; 24.2% in assay [2]; 12.2% in [3]; -26.8% (active) in [4]; 74.7% in assay [5]; -65.7% (active) in assay [6]. Besides, the growth is 25.8% in [7]; 43.9% in assay [8]; 6.12% (active) in assay [19]; 9.96% (active) in assay [9]; 19.4% in assay [10]; -55.7% (active) in assay [11]. The growth was 47.2% in assay [12]; -4.16% (active) in assay [13]; 48.4% in assay [14]; 0.597% (active) in assay [16]; 29.3% in assay [17]; 17.7% in assay [18].
Take `CCOC(=O)Nc1ccc2nc(-c3cscn3)[nH]c2c1`: the growth was 71.6% in assay [1]; 63.5% in assay [2]; 54.1% in assay [3]; 21.7% in [4]; 114% in [5]; 43.7% in [6]. The growth in [7] is 45%; in [8], 67.7%; in assay [19], 29%; in assay [9], 72.9%; in [10], 19.1%; in assay [11], 22%. The growth in assay [12] is 59.9%; in assay [13], 39.2%; in assay [14] it was 66.5%; in assay [16], 62.9%; in assay [17] it was 66.6%; in assay [18] it was 16.1%.
For `COc1ccc(/C(=C\c2cc(OC)c(OC)c(OC)c2)C(=O)N2CCN(c3ccccc3)CC2)cc1O`, the growth in assay [1] is 99.2%; in assay [2], 98.8%; in assay [3], 99%; in assay [4], 106%; in assay [5], 85.9%; in [6] it was 84.4%. The growth in [7] is 90%; in assay [8] it was 103%; in assay [19] it was 111%; in [9], 115%; in [10], 104%; in [11], 104%. The growth was 95.1% in assay [12]; 98.2% in assay [13]; 101% in assay [14]; 96.2% in assay [15]; 92.1% in assay [16]; 93.1% in assay [17]. For the same compound, the growth in assay [18] is 105%.
In the case of `Clc1ccc2c(c1)-c1ccccc1C1=NCCN12`, the growth was 33.4% in assay [1]; 24.7% in assay [2]; 45.9% in [3]; 8.92% (active) in assay [4]; 58.6% in [5]; 23.2% in assay [6]. Further, the growth in assay [7] is 13%; in assay [8], 44.8%; in assay [19], 7.28% (active); in assay [9] it was 30.8%; in assay [10], 9.07% (active); in assay [11] it was 11.5%. Also, the growth is 45.6% in [12]; 2.19% (active) in assay [13]; 41.1% in [14]; 33.8% in assay [16]; 14.2% in assay [17]; 37.8% in [18].
With `O=C(O)/C=C(\c1nc2ccc([N+](=O)[O-])cc2[nH]1)c1cc(Cl)ccc1O`, the growth in assay [1] is 4.9% (active); in assay [2], 34.4%; in assay [3], 42.8%; in assay [4], 14.4%; in assay [5] it was 8.34% (active); in assay [6] it was 2.47% (active). Also, the growth in assay [7] was 27%; in assay [8] it was 44%; in assay [19], 27.5%; in assay [9] it was 39.9%; in assay [10] it was 14.7%; in assay [11] it was 6.7% (active). For the same compound, the growth was 13.1% in [12]; 39.1% in [13]; 32.2% in assay [14]; 21.6% in [15]; 26.3% in assay [16]; 17.8% in [17]. The growth in assay [18] was 25.8%.
Turning to `c1ccc(C(Nc2ccccn2)(c2ccccc2)c2ccccc2)cc1`, the growth in assay [1] was 74.6%; in assay [2] it was 72.6%; in assay [4] it was 79.9%; in [5], 4.44% (active); in assay [6] it was 70.7%; in assay [7], 65.9%. The growth in assay [8] is 81.4%; in assay [19], 90%; in assay [9] it was 85.6%; in assay [10], 56%; in [11], 109%; in assay [12] it was 66.8%. Besides, the growth in assay [13] is 82.9%; in [14], 99.5%; in assay [16] it was 86.4%; in assay [17] it was 97.4%; in [18], 87.9%.
Regarding `O=C1CC2(O)CSc3nc(=O)cc(n32)N1` (centres undefined), the growth was 107% in assay [1]; 98.6% in assay [2]; 112% in assay [3]; 104% in assay [4]; 105% in [5]; 102% in assay [6]. In addition, the growth in assay [7] is 96.5%; in assay [8], 99.6%; in assay [19] it was 103%; in [9] it was 115%; in assay [10], 111%; in [11] it was 99.8%. Moreover, the growth in assay [12] is 100%; in assay [13], 110%; in assay [14], 112%; in assay [15], 88.8%; in assay [16], 104%; in assay [17] it was 99.2%. Besides, in [18], the growth is 101%.
As for `COc1ccc(C(=O)c2c(N)nc3n2CCCC3)cc1OC`, the growth was 109% in [1]; 96.9% in assay [2]; 102% in [3]; 105% in assay [4]; 118% in [5]; 81.7% in assay [6]. Also, the growth in assay [7] is 102%; in assay [8], 100%; in assay [19], 107%; in assay [9], 107%; in assay [10] it was 90.6%; in assay [11], 99.9%. Also, the growth in assay [12] was 115%; in assay [13] it was 111%; in assay [14], 106%; in assay [16], 102%; in assay [17], 100%; in assay [18], 103%.
